Assay outcomes: PubChem BioAssay, National Center for Advancing Translational Sciences (NCATS)
Only some compounds are listed: those with a hit (about 2.8% of all), similar ones and a draw of the others.
POLK inh: inhibitors of human DNA polymerase kappa; Potency, µM (series often up to 107 µM), inactives show at the highest dose activity, negative = inhibition, hits mostly inhibitors; Q9UBT6; actives 0.53% (n = 400,000); purified Pol kappa, fluorescent DNA synthesis assay, 10 min; also: potency is read from the fitted curve at half-maximal effect; % is scaled to controls: 0 for no effect and ±100 for the full control effect
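Kinetic fluorescence readout at 0 and 10 min followed reaction start with substrate at 50 nM final. Beforehand, enzyme (10 nM Pol kappa) stood 15 min with compound at room temperature; buffer-only wells were negative controls.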
Pol beta inh: inhibitors of human DNA polymerase beta; P06746; Pol beta primer extension/strand displacement, fluorescence kinetic; Potency, µM (series often up to 114 µM), for the others: top-dose activity change, negative = inhibition, actives largely listed as inhibitors; actives 1.3% (n = 340,000); AID 485314; also: potency is read from the fitted curve at half-maximal effect; % is scaled to controls: 0 for no effect and ±100 for the full control effect
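Curves were derived by four-parameter Hill fits of normalized qHTS data. The kinetic fluorescent primer-extension read was taken at 0 and 10 min after 50 nM substrate, following a 15 min room-temperature preincubation of 10 nM enzyme with compounds.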
WRN inhibitor: inhibitors of human WRN helicase; Q14191; WRN helicase unwinding, fluorescent forked duplex, kinetic; Potency, µM (top dose mostly 114 µM), for the others: top-dose activity change, negative = inhibition, hits mostly inhibitors; actives 0.46% (n = 360,000); also: potency is read from the fitted curve at half-maximal effect; % is scaled to controls: 0 for no effect and ±100 for the full control effect; nearly all actives have a fitted effect of over 55% in size
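Kinetic fluorescence helicase assay: unwinding of a quenched forked DNA duplex (100 nM final) with 2 mM ATP final raises red fluorescence (525/598 nm). Compounds sat 15 min at room temperature with 20 nM WRN beforehand.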
PI5P4Ka inh: blocks human PI5P4K alpha kinase activity; P48426; PI5P4Kalpha enzyme, ADP-Glo luminescence, 60 min; active compounds read low; max response, %; actives 1.2% (n = 330,000); active = max response of -50% or lower; inconclusive = between -30% and -50%; inactive = -30% or higher; also: value at the top dose of about 77 µM; % is scaled to controls: 0 for no effect and ±100 for the full control effect
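qHTS, 1536-well: enzyme/substrate mix, compound by pin tool, 5 microM ATP final; RT 60 min; ADP-Glo reagents 1 (45 min) then 2 (30 min); luminescence.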
POLH inh: DNA polymerase eta (human) inhibition; Q9Y253; recombinant Pol eta, fluorescent DNA replication assay; Potency, µM (titrated, usually from 114 µM), for the others: at the top dose activity change, negative = inhibition, actives largely listed as inhibitors; actives 1.2% (n = 390,000); AID 588591; also: potency is read from the fitted curve at half-maximal effect; % is scaled to controls: 0 for no effect and ±100 for the full control effect
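Pol eta at 10 nM preincubated with compounds 15 min at room temperature; reaction started with fluorescent substrate (50 nM final) and read kinetically at 0 and 10 min.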
POLI inh: blocks human DNA polymerase iota activity; Potency, µM (doses to about 115 µM), inactives show at the highest dose activity, negative = inhibition, actives largely listed as inhibitors; Pol iota fluorescent replication assay, 10 min; actives 1% (n = 390,000); AID 588590; Q9UNA4; also: potency is read from the fitted curve at half-maximal effect
Target sequence (Q9UNA4 whole entry, looked up): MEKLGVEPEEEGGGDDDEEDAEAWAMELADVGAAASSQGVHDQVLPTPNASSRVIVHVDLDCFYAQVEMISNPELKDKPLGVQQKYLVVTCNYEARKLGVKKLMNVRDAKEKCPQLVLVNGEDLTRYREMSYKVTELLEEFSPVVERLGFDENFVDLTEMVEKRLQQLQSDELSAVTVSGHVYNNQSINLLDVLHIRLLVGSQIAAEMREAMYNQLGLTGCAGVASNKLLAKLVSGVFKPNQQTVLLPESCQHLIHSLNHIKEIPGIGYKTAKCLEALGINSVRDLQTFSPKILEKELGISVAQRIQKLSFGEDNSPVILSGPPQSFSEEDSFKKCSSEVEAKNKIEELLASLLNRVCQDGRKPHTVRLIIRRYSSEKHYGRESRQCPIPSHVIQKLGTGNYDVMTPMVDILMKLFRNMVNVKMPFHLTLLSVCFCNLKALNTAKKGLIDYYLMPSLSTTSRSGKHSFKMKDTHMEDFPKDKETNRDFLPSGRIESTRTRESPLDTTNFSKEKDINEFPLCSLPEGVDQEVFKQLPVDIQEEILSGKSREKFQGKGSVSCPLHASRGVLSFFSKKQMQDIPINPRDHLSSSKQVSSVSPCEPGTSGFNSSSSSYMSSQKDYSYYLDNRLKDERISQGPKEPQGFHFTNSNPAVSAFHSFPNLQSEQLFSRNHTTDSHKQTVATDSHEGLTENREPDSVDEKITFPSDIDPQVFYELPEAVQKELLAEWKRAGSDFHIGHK
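Pol iota at 10 nM preincubated 15 min with compounds at room temperature; reaction started with fluorescent substrate, 50 nM final. Fluorescence read kinetically at 0 and 10 min; buffer-only wells as negative control.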
* marks the source's active call; other numbers are inactive results; ? = inconclusive; nt = not tested or not shown; [ ] = remark or other dose. Unless noted, calls follow the shape of the dose curve; as a rule, active = well fitted curve in the direction sought with a large enough effect; inconclusive = small, poorly fitted or top-dose-only effect, or another doubt; inactive = no such curve, though single readings can be large; an effect the other way counts as inactive or inconclusive.

SMILES | POLK inh | Pol beta inh | WRN inhibitor | PI5P4Ka inh | POLH inh | POLI inh
COc1ccc(/C=N\NC(=O)COc2ccc(Cl)cc2Cl)c(C(=O)O)c1OC | -4% | 2% | -5% | 6 | -25% | 149%
C=C(CCC12O[C@H](C(=O)O)[C@@](O)(C(=O)O)[C@](C(=O)O)(O1)[C@H](OC(=O)/C=C/[C@@H](C)C[C@@H](C)CC)[C@H]2O)[C@@H](OC(C)=O)[C@H](C)Cc1ccccc1 | 3.5µM* | nt | nt | nt | nt | nt
O=C(Nc1ccc(C(=O)Nc2ccc(C(=O)Nc3ccc(S(=O)(=O)O)c4cc(S(=O)(=O)O)cc(S(=O)(=O)O)c34)cc2)cc1)Nc1ccc(C(=O)Nc2ccc(C(=O)Nc3ccc(S(=O)(=O)O)c4cc(S(=O)(=O)O)cc(S(=O)(=O)O)c34)cc2)cc1 | 0.14µM* | nt | nt | nt | nt | nt
C=CCn1c(C)cc(C(=O)Cn2c(C(C)O)nc3ccccc32)c1C (stereo unspecified) | -1% | 61% | -3% | 9 | -19% | 137%
C=CCn1c(NC(=O)c2ccccc2Cl)c(C#N)c2nc3ccccc3nc21 | -23% | -2% | -11%[11.6 µM] | nt | 32µM* | ?
O=C(Cc1ccccc1)NN1CCCCC1 | 0% | 20% | -33% | 1 | 7% | 4%
O=C(O)CCCCCN1C(=O)c2ccc(C(=O)O)cc2C1=O | -11%[60.1 µM] | 6% | -2% | nt | -10% | 23%
Cc1cc(N2C(=O)C(O)=C(C(=O)c3cc4ccccc4o3)C2c2cccc(Cl)c2)no1 (stereo unspecified) | -4% | -28% | 15% | -81* | 9% | -2%
O=C(COc1ccccc1/C=C\c1nc(O)c([N+](=O)[O-])c(=O)[nH]1)Nc1ccccc1 | -11% | -3% | ? | -55* | 28µM* | ?
CC(=O)NN1C(=O)c2ccc(Oc3ccc4c(c3)C(=O)N(NC(C)=O)C4=O)cc2C1=O | nt | 11µM* | nt | nt | nt | nt
Cc1ccc(N2CC(c3nnc(Cc4ccc(F)cc4Cl)o3)CC2=O)cc1 (stereo unspecified) | 0% | -15% | nt | nt | -19% | -6%
FC(F)(F)C(F)(F)C(F)(F)C(F)(F)C(F)(F)C(F)(F)C(F)(F)C(F)(F)Br | 0%[60.1 µM] | nt | nt | nt | nt | nt
NS(=O)(=O)c1ccc(-c2ccc(/C=N/NC(=O)c3ccc([N+](=O)[O-])cc3)o2)cc1 | -9% | -17% | -5% | 0 | 4% | -3%
O=[N+]([O-])c1ccc(Cl)c(-c2ccc(/C=N/n3cnnc3)o2)c1 | ? | 25µM* | ? | -1 | ? | ?
O=C1c2cccc3c([N+](=O)[O-])c(O)cc(c23)C(=O)N1Nc1ccccc1 | -8% | -4% | -2% | -61* | -13% | 15%
C[C@@H]1CCCCO[C@@H](CN(C)S(=O)(=O)c2cn(C)cn2)[C@@H](C)CN([C@H](C)CO)C(=O)c2cc(N(C)C)ccc2O1 | nt | nt | -8% | 8 | -16% | nt
CCCCC(CC)CNC(=O)CN(C)S(=O)(=O)c1ccc2c(c1)c(=O)n(C)c(=O)n2C (stereo unspecified) | -10% | -21% | nt | nt | -6% | 2%
Nc1cccc(Nc2ccccc2)c1 | -1% | -1% | 2% | 7 | -4% | 19%
CC1=NN(c2ccccc2)C(=O)/C1=C/C=C/C=C/N(C)C | ? | ? | ? | ? | -25% | 45µM*
Cc1ccccc1N1CCN(C2=NC(=O)/C(=C/c3cn[nH]c3-c3ccccc3)S2)CC1 | -5% | 12% | -6% | -61* | -4% | 14%
CCn1c2ccccc2c2cc(NC(=O)c3ccc(=O)oc3)ccc21 | ? | ? | -6%[11.6 µM] | -11 | ? | 50µM*
O=C1CN(C(=O)COC(=O)c2ccc(N3CCCCCC3)c([N+](=O)[O-])c2)c2ccccc2N1 | -13% | ? | -16%[57.1 µM] | -5 | -18% | 67%
O=C(COC(=O)c1cccc(Br)c1)NCCNC(=O)COC(=O)c1cccc(Br)c1 | -1% | 3% | 5% | 1 | -13% | 15%
COc1cc2nc(N3CCCCC3)nc(NC3CCN(Cc4ccccc4)CC3)c2cc1OC | 9% | nt | nt | nt | nt | 15%
N#CC1=C(N)SC(N)=C(C#N)C1c1ccoc1 | nt | 7.1µM* | nt | nt | nt | nt
